About 83,000 compounds went through this panel and 20% of them were active in at least one assay; those are over-represented in the sample as a whole.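 How to read the values: 0–100, growth inhibition (40 = 60% inhibited); 0, no net growth; -100 to 0, cell death (-40 = 40% of starting cells died; -100 = all dead).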 A number with no mark means an inactive call. Activity calls are given as the source filed them. The calls were made as follows: active = growth percent below 10; inactive = the rest.

The assay has as its system HL-60(TB) leukemia. Nature of the assay: NCI-60 one-dose screen, 48 h (100 = growth as untreated, 0 = no growth, -100 = all killed). The note with it: 10 µM unless noted.
With `CC(=O)[C@@]12O[C@](C)(c3ccccc3)O[C@@H]1CC1C3CCC4=CC(=O)CC[C@]4(C)C3CC[C@@]12C` (stereo not given in full), the growth was 0.639% (active).

Regarding `Cc1cc2c(c(C)c1Cl)C(=O)/C(=C/c1cccc([N+](=O)[O-])c1)O2`, the growth was 98.8%.

As to `COc1cc2c(cc1O)C(=O)CCCC2`, the growth is 90.3%.

Turning to `CC1CCC2(OC1)OC1CC3C4CC=C5CC(O)CCC5(C)C4CCC3(C)C1C2C` (stereo not given), the growth is 91.9%.

As to `COc1ccc(/C(=C\c2cc(OC)c(OC)c(OC)c2)C(=O)Nc2nc3ccc(Cl)cc3s2)cc1`, the growth is 81.4%.

`Nc1ccc(N=Nc2ccc(S(=O)(=O)O)cc2)c2ccccc12`: the growth is 62.8%.

Turning to `c1ccc(Nc2ccccn2)nc1`, the growth was 101%.

With `COC1CC(N)C2OC(c3ccccc3)OCC2O1` (stereo not given), the growth was 102%.

Turning to `COc1cc(/C=N/NC(=O)c2ccc(C)nc2)cc(OC)c1OC`, the growth was 56%.

For the molecule `COc1cc(C(N)=O)cc(OC)c1OC`, the growth is 96.6%.

With `COc1ccc(NC(=O)c2sc3nc4c(cc3c2N)C(O)CCC4)cc1` (stereo not given), the growth was 93.2%.

Consider `O=C(Nc1ccc(-n2cc(-c3ccncc3)c(-c3ccc(Cl)c(O)c3)n2)cc1)c1ccc(Cl)c(C(F)(F)F)c1`, for which the growth is -29.1% (active).

`CN1CCN(c2ccc3nc(-c4[nH]ncc4Nc4ncnc5c4OCCCN5)[nH]c3c2)CC1`: the growth was -28.7% (active).

On to `COc1ccc2c(c1)C(c1cc(OC)c3c(c1)OCO3)C1=C(COC1=O)N2` (stereo not given), for which the growth was 4.04% (active).

`Cc1c(CN)cc(-c2ccc(Cl)cc2)n1-c1ccccc1`: the growth is 86.9%.

Turning to `CC/C(=C(/c1ccc(Cl)cc1)c1ccc(OCCN(CC)CC)cc1)c1ccc(OC)cc1`, the growth is 33.3%.

`Cc1cc(C(N)=O)cc(C)c1C(=O)OCCCl`: the growth was 106%.

As for `Cc1nc(-c2cn3c(n2)-c2ccc(-c4cnn(C(C)(C)C(N)=O)c4)cc2OCC3)n(C(C)C)n1`, the growth was 35.7%.

For the molecule `CCN(Cc1ccc(CN(CC)C(=O)C(Cl)(Cl)Cl)cc1)C(=O)C(Cl)(Cl)Cl`, the growth is 6.38% (active).

Turning to `CCCC(O)Cn1ncc(C(=O)OCC)c1NC(=O)NCc1cccc(C(F)(F)F)c1` (stereo not given), the growth is 71.2%.

For the molecule `COc1ccc(F)c(F)c1C(=O)c1cnc(NC2CCN(S(C)(=O)=O)CC2)nc1N`, the growth was -32.2% (active).

Take `CN1CCN(Cc2ccc(NC(=O)c3cncc(C#Cc4nc(N)nc5[nH]ncc45)c3)cc2C(F)(F)F)CC1`: the growth was 1.4% (active).

With `COc1ccc(Cl)cc1NC(=O)c1cc2c([nH]1)-c1nc(NC(=O)C(C)C)sc1CC2`, the growth was 90.9%.

With `CCCCCOc1ccc(/C=N/Nc2cc(C)nc3ccc(Cl)cc23)cc1`, the growth is 0.0681% (active).

Turning to `Cc1ccc(C2CC(c3cccc(Nc4ccncc4)c3)=NN2c2cc(Cl)cc(Cl)c2)cc1` (stereo not given), the growth was 14.8%.

On to `CC(C)C1=C[C@@]23CC[C@@H]4[C@](C)(CCC[C@@]4(C)C(=O)OCC#CCN4CCCC4)[C@H]2C[C@@H]1[C@H]1C(=O)OC(=O)[C@H]13`, for which the growth was 95.7%.

With `O=C(N=Nc1c(O)[nH]c2ccccc12)Nc1ccc(Br)cc1`, the growth is 70.2%.

In the case of `CC(=O)C1CCC2C3CC(C)=C4CC(O)CCC4(C)C3CCC12C` (stereo not given), the growth is 98.7%.

In the case of `CCCCNc1nnc(-c2cc(-c3cc4ccccc4o3)nn2-c2ccccc2)o1`, the growth was 86.5%.

Regarding `Cc1cccc(C[C@H](NC(=O)Nc2ccc(C)cc2F)C(=O)N[C@@H]2C(=O)N3C[C@H](O)C[C@H]3C(=O)N3CCN(C)C[C@H]3C(=O)N[C@@H](C)C(=O)N3C[C@H](C)C[C@H]3C(=O)O[C@H]2C)c1`, the growth is 24.2%.

Regarding `Cc1ccc(S(=O)(=O)Oc2ccc(NC(=O)c3ccc(Cl)cc3)cc2)cc1`, the growth is 89.2%.

For the molecule `C=C(C)[C@@H]1CC[C@]2(COC(=O)c3ccccc3C(=O)O)CC[C@]3(C)[C@H](CC[C@@H]4[C@@]5(C)CCCNC(C)(C)[C@@H]5CC[C@]43C)[C@@H]12`, the growth was 6.45% (active).

Regarding `COc1cc(OC)cc(N2CCN(C(=O)Nc3nc4cc(F)ccc4nc3OC)CC2)c1`, the growth is -17% (active).

With `CCCCN(CCCC)c1ccc(C(=N)c2ccc(N(C)C)cc2)cc1`, the growth was -55.1% (active).

With `CCN(CC)CCNc1ccc(C)c2sc3cc(Cl)ccc3c(=O)c12`, the growth is 17%.

Turning to `CN1C(=O)N(C)C2NC(N/N=C/c3ccccc3)=NC21` (stereo not given), the growth was 99.6%.

As to `CC(C)c1ccc(C(=O)Nc2nc3ccc(O)c(CN(C)C)c3s2)cc1`, the growth is 76.8%.

With `COc1ccc(C2CC(c3cccc(Nc4ccncc4)c3)=NN2c2cc(Cl)cc(Cl)c2)cc1` (stereo not given), the growth is 4.35% (active).

Consider `CC(=O)Nc1ccc(C(=O)CCl)cc1`, for which the growth was -19.4% (active).

In the case of `CCN(CC)CCCC(C)N=C(C1=C(C(=NC(C)CCCN(CC)CC)c2cccc(OC)c2)C(=O)NC1=O)c1cccc(OC)c1` (stereo not given), the growth is -49.3% (active).
